High-throughput results (PubChem)
CtBP-E1A inh – blocks the CtBP interaction with E1A | AlphaScreen GST-E1A/His-CtBP binding, 1536-well; hits give low values | activity change, % (no concentration beside the values) | 340,000 tested, 0.49% active | AID 651724; in the data active = activity change below about -65%; inconclusive = mostly about -30% to -63%
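Homogeneous bead-based format: GST-tagged E1A captured on glutathione donor beads, His-tagged CtBP on nickel acceptor beads; compounds precede bead addition by 2 h at 37 °C.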
Six1-Eya2 blk – inhibitors of human Six1/Eya2 interaction; AID 651725; Q15475+O00167; AlphaScreen GST-Six1/His-Eya2 binding, biochemical; hits give low values; activity change, % (no concentration beside the values); 360,000 tested, 0.56% active; in the data active = activity change below about -65%; inconclusive = mostly about -30% to -63%
Target sequence (O00167 whole entry, looked up): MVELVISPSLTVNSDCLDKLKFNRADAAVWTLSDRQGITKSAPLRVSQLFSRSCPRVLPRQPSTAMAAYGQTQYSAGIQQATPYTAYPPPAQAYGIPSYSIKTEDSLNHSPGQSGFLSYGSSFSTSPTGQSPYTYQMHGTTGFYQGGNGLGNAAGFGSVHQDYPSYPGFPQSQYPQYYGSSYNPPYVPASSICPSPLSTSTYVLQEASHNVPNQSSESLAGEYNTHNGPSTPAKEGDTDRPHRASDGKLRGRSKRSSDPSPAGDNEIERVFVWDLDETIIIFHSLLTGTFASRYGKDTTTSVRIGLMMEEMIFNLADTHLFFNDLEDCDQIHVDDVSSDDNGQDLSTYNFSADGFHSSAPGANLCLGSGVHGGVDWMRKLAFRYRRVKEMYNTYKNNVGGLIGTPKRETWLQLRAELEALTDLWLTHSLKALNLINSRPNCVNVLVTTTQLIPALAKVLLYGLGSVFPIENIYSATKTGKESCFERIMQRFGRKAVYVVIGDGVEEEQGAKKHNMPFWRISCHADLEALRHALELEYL
Target sequence (Q15475 whole entry, looked up): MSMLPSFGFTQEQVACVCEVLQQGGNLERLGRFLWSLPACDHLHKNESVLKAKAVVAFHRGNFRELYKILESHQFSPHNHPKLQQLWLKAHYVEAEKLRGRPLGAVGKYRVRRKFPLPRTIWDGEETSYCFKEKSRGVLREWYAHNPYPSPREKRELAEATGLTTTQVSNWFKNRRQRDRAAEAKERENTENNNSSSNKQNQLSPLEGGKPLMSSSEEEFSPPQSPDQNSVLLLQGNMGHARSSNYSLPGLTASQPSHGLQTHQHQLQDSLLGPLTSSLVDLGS
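Homogeneous AlphaScreen proximity assay pairing GST-Six1 with His-tagged Eya2 (added as 5X mix: 250 nM and 500 nM) in 50 mM Tris pH 8.0, 300 mM NaCl, 1 mM TCEP. Glutathione donor and nickel acceptor beads; 1 h, 37 °C, dark.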
TDP1 block – blocks human tyrosyl-DNA phosphodiesterase 1; recombinant TDP1, AlphaScreen DNA substrate cleavage; Potency, µM (top dose mostly 130 µM), for inactives: at the top dose activity change, negative = inhibition, actives largely listed as inhibitors; Q9NUW8; 350,000 tested, 0.28% active; note: potency is the fitted concentration of half-maximal effect; nearly all actives have a fitted effect of over 40% in size
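Tdp1 1 nM final; 15 min RT w/ cpd; substrate 15 nM, 5 min; beads 10 ug/ml, 10 min; AlphaScreen read. Neg ctrl: no enzyme.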
TDP1 cell noCPT – qHTS for Inhibitors of human tyrosyl-DNA phosphodiesterase 1 (TDP1): qHTS in cells in absence of CPT; 420,000 tested, 15% active; DT40 Tdp1-/- hTDP1 cells, no CPT, ATP luminescence, 48 h; AID 686978, 2013; Potency, µM (doses to about 46.2 µM), for inactives: at the top dose activity change, negative = growth inhibition, usual class: inhibitors; note: potency is the fitted concentration of half-maximal effect; nearly all actives have a fitted effect of over 55% in size
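Seeded 400 DT40-hTDP1 cells/well (vehicle DMSO, no 20 nM CPT); pinned compounds; ≥48 hr at 37 °C; CellTiter-Glo luminescence as viability measure.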
IL1B secr inh – blocks inflammasome-driven IL-1 beta release; AID 743279; THP-1 LPS/ATP IL-1B secretion, AlphaLISA, 16 h; hits give low values; activity change, % at 57.5 µM; 360,000 tested, 4.7% active; in the data active = activity change below about -50%; inconclusive = mostly about -30% to -49%
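Secreted IL-1B measured by AlphaLISA bead assay after 16 h compound exposure of THP-1 cells; compounds (final up to 57.5 uM) added 1 h before LPS (250 ng/mL) and ATP (1.25 mM) stimulation; lower signal means less secretion.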
DT40 TDP1 CPT – growth inhibition of DT40 Tdp1-/-;hTDP1 cells with camptothecin (screen for TDP1 inhibitors) | Potency, µM (highest dose often 46.2 µM), without a hit: at the top dose activity change, negative = growth inhibition, hits mostly inhibitors | chicken DT40 Tdp1-/-;hTDP1 cells + 20 nM CPT, ATP luminescence, 48 h | 420,000 tested, 12% active; note: potency is the fitted concentration of half-maximal effect; nearly all actives have a fitted effect of over 55% in size
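Cell growth measured by CellTiter-Glo luminescence after a minimum 48 h, 37 C compound exposure with 20 nM CPT in Tdp1-knockout DT40 cells stably expressing hTDP1, seeded 400/well; qHTS titration format.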
Numbers without * were called inactive; u = inconclusive; x = no result given; [ ] = remark or other dose. Hits are enriched below; roughly 18% of the tested compounds scored in any of these assays. Unless noted, calls come from the whole dose curve; as a rule, active = well fitted curve in the direction sought with a large enough effect; inconclusive = small, poorly fitted or top-dose-only effect, or another doubt; inactive = no such curve, though single readings can be large; an effect the other way counts as inactive or inconclusive. % is set by controls: 0 for no effect and ±100 for the full control effect.

SMILES | CtBP-E1A inh | Six1-Eya2 blk | TDP1 block | TDP1 cell noCPT | IL1B secr inh | DT40 TDP1 CPT
CCOc1cc(/C=N/NC(=O)c2cccs2)cc([N+](=O)[O-])c1O | x | -87* | 8% | -10% | -20 | 10%
Cc1ccc(C(=O)N2CCC3(CC2)Oc2ccc(Cl)cc2C(=O)C32CC(c3ccccc3)=NO2)s1 (stereo not drawn) | -11 | 0 | 5% | -15% | -17 | -8%
CC1Nc2ncnc(N3CCOCC3)c2N(Cc2ccccc2)C1=O (stereo not drawn) | 4 | 3 | -9% | -12% | 29 | -18%
COC(=O)c1c(NC(=O)/C(C#N)=C/c2ccc(OC)cc2)sc2c1CCC2 | x | x | 0%[12.3 µM] | -7% | x | 8%
COC(=O)/C=C/c1ccc2c(c1)S(=O)(=O)N(C1CCCC1)[C@H]2CC(=O)OC | x | x | x | u | x | 0.63µM*
CC(C)Oc1ccc(CN=C(N)N=C(N)N)cc1Cl | 8 | -3 | -1% | 13µM* | -28 | u
COc1ccc(CNc2cccc3[nH]c(C(F)(F)F)nc23)cc1OC | x | -2 | x | 21µM* | -9 | u
Cc1ccccc1OCc1nc2c3c(ncn2n1)-c1ccccc1CC31CCCC1 | 6 | 3 | -1% | 15µM* | -3 | u
CCCn1c(=O)c(C(=O)NCCc2ccccc2)c(O)c2ccccc21 | 0 | 15 | x | u | 38 | 13µM*
O=C(Cc1ccccc1)Nc1ccccc1N1CCOCC1 | 5 | -1 | 0% | -26% | 16 | 12%
Clc1cccc(OCCN2CCN(CCOc3cccc(Cl)c3)CC2)c1 | -11 | -18 | 8% | 2.3µM* | -85* | 2.9µM*
Cc1ccc(-n2ccc(=O)c(C(=O)Nc3ccc(S(=O)(=O)Nc4nccs4)cc3)n2)cc1 | -8 | -10 | 1% | -28% | -18 | -26%
Oc1ccc(CNc2ccccc2)c2cccnc12 | -94* | -89* | 9% | 2.6µM* | 9 | 3.7µM*
COc1ccc(SCCN2CC[C@@H](O)CCC2=O)cc1 | 5 | 4 | 1% | -20% | 3 | u
Cc1ccc(SCCNC(=O)c2ccccc2C)cc1 | 0 | 6 | 2% | u | -4 | -13%
O=C(NC1(O)C(=O)c2ccccc2C1=O)c1c(Cl)cccc1Cl | -18 | 9 | -2% | 26µM* | 7 | u
Cc1ccc(C)c(S(=O)(=O)N2CCN(C(=O)c3ccncc3)CC2)c1 | 8 | 6 | 5% | -7% | 12 | -6%
O=C(NCc1ccccc1)C(c1ccc(F)cc1)N(C(=O)c1csnn1)C1CCCC1 (stereo not drawn) | -9 | 0 | 9% | u | -7 | u
CCc1nc2c(c(=O)[nH]1)C1(CCCC1)Cc1ccccc1-2 | 0 | 7 | 5% | -20% | -7 | -15%
CCN1C(=O)/C(=C\c2cn(-c3ccccc3)nc2-c2cccnc2)SC1=S | 1 | -10 | 3% | u | 9 | 15µM*
Cc1cccc(C(=O)NCC(c2ccco2)N2CCc3ccccc32)c1 (stereo not drawn) | -14 | -23 | x | 15µM* | -58* | u
COc1ccc(O)c(/C=N/NC(=O)CN2CCS(=O)(=O)CC2)c1 | -71* | u | 3% | -56% | 68 | u
COc1cccc(-c2nnn(C/C(N)=N/O)n2)c1 | 6 | 20 | 1% | -7% | 14 | -12%
O=C(c1cc(=O)[nH]c2ccccc12)N(Cc1nnc(-c2ccccc2Cl)o1)C1CC1 | -2 | -11 | -9% | u | -8 | 13µM*
O=C(Nc1ccn(CCCN2CCN(c3ncccn3)CC2)c(=O)n1)OCc1ccccc1 | -2 | -3 | x | u | -20 | u
SMILES | CtBP-E1A inh | Six1-Eya2 blk | TDP1 block | TDP1 cell noCPT | IL1B secr inh | DT40 TDP1 CPT
CC(C)(C)Nc1nc(N2CCCC2)nc(N2CCCC2)n1 | 7 | 4 | 1% | 16µM* | 53 | u
CCNC(=S)N1CCC(C(=O)c2ccc(Cl)cc2)CC1 | 10 | -5 | x | u | 0 | u
CCSc1nnc(NC(=O)[C@@H](NC(=O)c2ccc(C(C)(C)C)cc2)C(C)C)s1 | -18 | 5 | 6% | 21µM* | 27 | 26µM*
Nc1c(S(=O)(=O)c2ccccc2)c2nc3ccccc3nc2n1Cc1ccco1 | -9 | -2 | -3% | u | -26 | 18µM*
N#CCCn1c(O)c(N=NC(=O)CNC(=O)c2cccs2)c2ccccc21 | 2 | -6 | -11% | -14% | 13 | -14%
Cc1ccc(Nc2nc3ccccc3nc2-n2nc(C)cc2C)cc1 | 32 | 22 | -1% | -8% | 5 | 0%
COc1ccccc1CNS(=O)(=O)c1ccc(N2CCCCS2(=O)=O)cc1 | x | x | 6% | 23µM* | x | u
CCOc1ccc(NC(=O)CC2C(=O)N(c3ccc(OC)cc3)C(=O)N2CCc2cccs2)cc1 (stereo not drawn) | -20 | -1 | 0% | u | 0 | -22%
COc1cc(NC2c3ccccc3C(=O)N2Cc2ccc3c(c2)OCO3)cc(OC)c1OC (stereo not drawn) | -10 | 5 | 5% | u | -7 | -7%
CCN(CC)c1ccc(NC(=O)Cn2nc(C)n3cccc3c2=O)c(C)c1 | x | x | -3% | 18µM* | x | 15µM*
